Screens (PubChem BioAssay)
ADAM10 inh = inhibits human ADAM10; hit rate 0.62% among 370,000; O14672; recombinant ADAM10, EDANS/DABCYL FRET peptide cleavage, 3 h; AID 720582; inhibition, % at 7 µM;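 active = inhibition above a per-campaign cutoff equal to the mean of compounds falling between control-based bounds plus 3 SD, cut at about 20% in these data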;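 also: 0% = DMSO wells while the 100% control is not disclosed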
KLK7 zymogen act = proKLK7 (human) activation, primary screen | hit rate 0.9% among 370,000 | AID 652039 | purified proKLK7, EDANS-DABCYL substrate fluorescence; 100% is mature enzyme control, 0% vehicle | P49862 | activation, % at 7 µM;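 active = activation above the mean of all tested compounds plus 3 SD, computed per campaign excluding outliers beyond control limits, cut at about 13% in these data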
Target sequence (P49862 whole entry, looked up): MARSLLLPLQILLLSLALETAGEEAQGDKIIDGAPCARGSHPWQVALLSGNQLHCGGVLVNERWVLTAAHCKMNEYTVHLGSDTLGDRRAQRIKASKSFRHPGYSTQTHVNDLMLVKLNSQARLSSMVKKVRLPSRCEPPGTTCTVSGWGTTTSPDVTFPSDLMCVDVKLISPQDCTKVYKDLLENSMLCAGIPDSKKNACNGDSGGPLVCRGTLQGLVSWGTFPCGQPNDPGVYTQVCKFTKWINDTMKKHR
AHR act = activates the human aryl hydrocarbon receptor. P35869. activation, % at 5 µM. AHR-responsive luciferase reporter cells, luminescence. hit rate 2.5% among 320,000; in the data active = activation above about 47%;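 also: 0% = vehicle wells and 100% = reference agonist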
GRIN3A LBD mod = modulators (binders) of human NR3A ligand-binding domain | NR3A LBD differential scanning fluorimetry, Tm shift; 0% = protein alone, 100% = glycine-bound protein | Tm shift relative to glycine control, % at 25 µM | hit rate 2.5% among 340,000;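 active = melting temperature shift of at least 10% of the positive control shift, at one fixed dose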
ADAM17 inh = inhibits human ADAM17 | inhibition, % at 6.95 µM | P78536 | AID 720648 | hit rate 0.83% among 370,000 | recombinant ADAM17, EDANS/DABCYL FRET peptide cleavage;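 active = inhibition above the mean of compounds lying between control limits plus 3 SD, set per campaign, cut at about 8.5% in these data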;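 also: 0% = DMSO-only wells as the low control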
rCAG RNA binder = r(CAG) repeat RNA binding; TO-PRO-1 dye displacement fluorescence; inhibition, % at 3 µM; hit rate 1.3% among 370,000; AID 651821;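 active = inhibition above the plate cutoff, the mean of all test compounds on that plate plus 3 SD, cut at about 35% in these data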;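 also: 0% = DMSO alone and 100% = 100 µM mitoxantrone as full dye displacement; higher means more dye released from RNA so lower well fluorescence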
ADAM10 ctr = counter-screen for ADAM17 exosite inhibitors: inhibitors of human ADAM10 | hit rate 47% among 2,900 | recombinant ADAM10, EDANS/DABCYL FRET peptide cleavage, 3 h | AID 743256 | inhibition, % at 6.95 µM | shares compounds with ADAM17 inh;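 active = mean inhibition over the triplicate runs exceeds the activity threshold set in the earlier primary screen, cut at about 20% in these data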;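 also: 0% = DMSO wells and 100% = marimastat wells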
ADAM17 confirm = human ADAM17 inhibition, confirmation; shares compounds with ADAM17 inh; recombinant ADAM17, EDANS/DABCYL QFRET peptide cleavage; inhibition, % at 6.95 µM; hit rate 65% among 2,900; AID 743257;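 active = mean inhibition across replicates above the hit cutoff set in the primary screen, cut at about 8.5% in these data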;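 also: 0% = DMSO wells and 100% = marimastat wells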
Active calls of the source: *; i = inactive; . = no result shown. Compounds with a hit are over-represented: about 7% of the library has one in this group of screens.

SMILES	ADAM10 inh	KLK7 zymogen act	AHR act	GRIN3A LBD mod	ADAM17 inh	rCAG RNA binder	ADAM10 ctr	ADAM17 confirm
O=C(NC(=S)Nc1ccc(Cc2ccncc2)cc1)c1ccccc1F	9	0	-7	2	12*	-2	2	2
CC(=O)c1cccc(NC(=O)CN2C(=O)NC3(CCCCCCC3)C2=O)c1	-4	0	1	1	1	1	.	.
Cc1ccc(Nc2c(-c3ccco3)nc3ccccn23)cc1	i	-26	20	0	-411	3	.	.
CCCCCC[C@@H](CC)CN(C(=O)Oc1ccccc1)c1ccccc1	-14	0	.	.	-2	4	.	.
Clc1ccccc1N1CCN(C2=Nc3ccccc3Sc3ccccc32)CC1	1	-1	.	.	-1	8	.	.
Clc1cccc(COn2c(-c3ccc(Cl)cc3Cl)nc3ncccc32)c1	4	1	1	-10	11*	-3	-13	4
COC(=O)c1cc(=O)cc(C(=O)OC)o1	9	0	0	-2	8.7*	4	-11	-1
CCCOc1ccccc1C(=O)N(Cc1cccc(Br)c1)C1CCS(=O)(=O)C1 (centres undefined)	-5	1	1	-2	2	-7	.	.
Cc1nc(NC(=O)C2CC2)sc1C(=O)Nc1ccccc1	7	0	8	1	2	4	.	.
C[C@H](CO)N1C[C@H](C)[C@@H](CN(C)C(=O)Nc2ccc(C(F)(F)F)cc2)Oc2ccc(NC(=O)Cc3ccccc3)cc2C1=O	16	1	-1	-10	16*	-2	17	9.6*
O=C(CN1CCN(Cc2ccccc2)CC1)Nc1cccc(S(=O)(=O)N2CCCCCC2)c1	14	0	0	1	8.9*	-6	22*	11*
COc1ccc(NS(=O)(=O)c2ccc3nc(COc4ccc(Cl)c(C)c4)[nH]c3c2)cc1	19	1	21	29*	13*	11	27*	19*
CCOC(=O)c1c(C)[nH]c(C(=O)OCc2ccccc2)c1C	13	0	3	-6	8.8*	-4	12	8.9*
O=C1N[C@@H](c2ccccc2)COC(=O)[C@@H](Cc2ccc(F)cc2)CC/C=C/C[C@@H]1CC(=O)N(CCO)Cc1ccccc1	27*	1	0	-3	10*	4	31*	15*
CC(=O)c1cccc(-c2ccnc3c2CC(C(=O)Nc2cccc(Oc4ccccc4)c2)O3)c1 (centres undefined)	18	1	.	.	9.4*	9	25*	9.9*
Cc1ccc(CCNC(=O)c2coc3nc4ccccc4nc23)cc1	-252	3	17	-7	-73	10	.	.
Cc1ccnc(NS(=O)(=O)c2ccc(NS(=O)(=O)c3ccc(Br)cc3)cc2)n1	-8	-1	1	-2	1	4	.	.
O=C(Nc1ccc(S(=O)(=O)C(F)F)cc1)c1cccc(S(=O)(=O)N2CCOCC2)c1	13	1	7	-3	12*	8	14	9.0*
COc1ccc2c(c1)C(=O)N1[C@H]3c4cc(C)ccc4OC[C@@H]3[C@H](c3ccccc3)[C@]1(C)C(=O)N2	14	-4	2	-2	8.9*	18	6	9.6*
CCOC(=O)C1=C(C)NC2=C(C(=O)CC(C)(C)C2)C1c1ccc(N(C)C)cc1 (centres undefined)	-20	2	-1	1	-8	-1	.	.
O=C1NC[C@@H](CCCCN2C[C@H](Cc3ccccc3)N(CCc3ccc(O)cc3)C(=O)C2=O)N(Cc2ccccc2)C1=O	-3	0	.	.	-2	2	.	.
